Measurements from ChEMBL document CHEMBL3988442, “University of Dundee, Small-Polar-MMV Screening Library” (2021).
Among all 48,000 compounds or so, about 13,000 (27%) showed an effect of 50% or more. The list shows a part of the results.

Test system: Wolbachia pipientis
Test: Anti-Wolbachia Cell-Based Screen
Type: functional
Design: scale not given: in the data most compounds retested in dose-response had high values
Conditions: 5 µM

Question: `Cn1cc(CN2CCC3(CC(=O)N(c4ccc5c(c4)OCO5)C3)C2)cn1.O=C(O)C(F)(F)F` (stereo not given) was tested. Which “Percent Effect” value did it give?
Answer: Its value is -18.04%.

Question: With `Cc1cc(N(C)C)nc(C2CCCN2)n1.Cl.Cl` (stereo not given) as the compound, how does the “Percent Effect” value read?
Answer: Its value is 137.4%.

Question: For `CC(C)(C)CNS(=O)(=O)C1CS(=O)(=O)c2ccccc21` (stereo not given), which “Percent Effect” value is on record?
Answer: The value was -2.538%.

Question: Which “Percent Effect” value does the source give for `c1cnn(CCC2CCN(Cc3ccc4[nH]ccc4c3)CC2)c1` here?
Answer: Its value is -20.25%.

Question: For `COc1ccc(F)cc1C(C)NC(=O)Nc1nnc(C)s1` (stereo not given), which “Percent Effect” value is on record?
Answer: Its value is -6.536%.

Question: Which “Percent Effect” value does the source give for `CCc1nc(C2CCCN(C(=O)c3cn(C)nc3C)C2)no1` (stereo not given) here?
Answer: The value was -1.661%.

Question: For `Cc1cc(Nc2ccccn2)nc(C2CCCN(CCO)C2)n1.O=CO` (stereo not given), which “Percent Effect” value is on record?
Answer: Its value is 136%.

Question: With `O=C(NC1CCN(c2ccc(-c3ccccc3F)nn2)C1)c1cc[nH]n1` (stereo not given) as the compound, how does the “Percent Effect” value read?
Answer: Its value is 3.887%.

Question: For `Cc1cnn(CCCNC(=O)N2CCCCC(N3CCCC3)C2)c1` (stereo not given), which “Percent Effect” value is on record?
Answer: Its value is -6.749%.

Question: Which “Percent Effect” value does the source give for `CNc1cnc(CC2COCCN(Cc3ccccc3)C2)cn1` (stereo not given) here?
Answer: The value was 100%.

Question: Which “Percent Effect” value does the source give for `COCCOCCNC(=O)c1ccc(N2CCC(C)=N2)cc1` here?
Answer: The value was -11.91%.

Question: With `CN1CCOC(C(=O)N2CCC3(CCCCC3)C2)C1` (stereo not given) as the compound, how does the “Percent Effect” value read?
Answer: The value was 13.97%.

Question: For `O=C(N[C@@H]1CCC[C@@H](n2ccnc2)[C@@H]1O)c1ccc2c(c1)CCCC2`, which “Percent Effect” value is on record?
Answer: Its value is 113.7%.

Question: `CCn1c(C)cc(-c2csc(Cn3ccc(=O)[nH]c3=O)n2)c1C` was tested. Which “Percent Effect” value did it give?
Answer: The value was -14.65%.

Question: With `CN(C)c1ncccc1CNC(=O)c1csc(Br)c1` as the compound, how does the “Percent Effect” value read?
Answer: Its value is -2.901%.

Question: How did the “Percent Effect” value turn out when `Cc1nn(C)c(Oc2cccc(F)c2)c1NC(=O)C1CCOCC1` was run?
Answer: Its value is 12.99%.

Question: For `COc1ccc(-c2cnc(CN3CCCC3Cn3cncn3)o2)cc1` (stereo not given), which “Percent Effect” value is on record?
Answer: Its value is -4.543%.

Question: For `CCCN(CC1CC1)C(=O)Cn1ccccc1=O`, which “Percent Effect” value is on record?
Answer: Its value is -7.373%.

Question: `O=c1n(Cc2cccc(F)c2)nc2ncccn12` was tested. Which “Percent Effect” value did it give?
Answer: The value was 124.9%.

Question: `CCS(=O)(=O)CCN(CC1CCCO1)C1CCCC1` (stereo not given) was tested. Which “Percent Effect” value did it give?
Answer: The value was -6.431%.

Question: Which “Percent Effect” value does the source give for `CN1CCN(Cc2cn3c(n2)CN(Cc2ccncc2)CC3)CC1` here?
Answer: The value was 100.2%.

Question: For `Cn1ncc2c1CN(C(=O)Cc1ccccn1)CC2COCC1CC1.O=C(O)C(F)(F)F.O=C(O)C(F)(F)F` (stereo not given), which “Percent Effect” value is on record?
Answer: Its value is -6.419%.

Question: With `Clc1cccc(-c2noc(CCN3CCN(c4ccncc4)CC3)n2)c1` as the compound, how does the “Percent Effect” value read?
Answer: The value was 4.288%.

Question: For `CCOC(C)c1noc(CN2CCN(Cc3ccno3)CC2)n1` (stereo not given), which “Percent Effect” value is on record?
Answer: Its value is -9.724%.

Question: For `COC1CCCN(C(=O)Nc2nc(C)n(C)n2)C1` (stereo not given), which “Percent Effect” value is on record?
Answer: Its value is -6.454%.

Question: With `Cc1cc(C)n(CC2(CNC(=O)C(c3ccc(F)cc3)N(C)C)CC2)n1` (stereo not given) as the compound, how does the “Percent Effect” value read?
Answer: The value was 1.569%.

Question: With `Cc1ccsc1CN(Cc1ccccn1)CC(C)C` as the compound, how does the “Percent Effect” value read?
Answer: The value was -7.102%.

Question: For `CC(=O)N1Cc2ccccc2C[C@H]1C(=O)Nc1ccccn1`, which “Percent Effect” value is on record?
Answer: The value was -1.208%.

Question: With `Cc1ccc(S(=O)(=O)Cc2noc([C@@H]3C[C@@H](O)CN3C)n2)cc1` as the compound, how does the “Percent Effect” value read?
Answer: The value was -3.09%.

Question: With `CNC(=O)c1ccc(-c2ccc(CNS(=O)(=O)N(C)C)cc2)nc1C` as the compound, how does the “Percent Effect” value read?
Answer: Its value is 96.06%.

Question: For `CCCc1nnc(N2CCC(N3CCCC3)CC2)o1`, which “Percent Effect” value is on record?
Answer: The value was 13.58%.

Question: How did the “Percent Effect” value turn out when `O=C(CNCCn1cccn1)NCC1(c2ccccc2)CC1` was run?
Answer: The value was -4.744%.

Question: Which “Percent Effect” value does the source give for `C1CCC(c2nnc3sc(C4CCOC4)nn23)C1` (stereo not given) here?
Answer: Its value is 100.6%.

Question: With `CCN(CC)CC[C@H]1CN(C(=O)C2CCC2)CC[C@H]1CC(=O)O` as the compound, how does the “Percent Effect” value read?
Answer: The value was -6.679%.

Question: For `Cc1ccc(-c2ncc(C(=O)N3CCCN4CCC[C@H]4C3)c(O)n2)cc1`, which “Percent Effect” value is on record?
Answer: The value was -8.702%.

Question: `C[C@H]1CN(C(=O)c2ccoc2)C[C@@]12CCN(CCN(C)C)C2=O.O=C(O)C(F)(F)F` was tested. Which “Percent Effect” value did it give?
Answer: The value was 113.7%.

Question: For `CN1CCN2CCN(C(=O)c3cnn4cc(CCO)cnc34)CC2C1` (stereo not given), which “Percent Effect” value is on record?
Answer: Its value is -3.17%.

Question: For `O=C1NCCCC1NC(=O)C1(c2cccc(Cl)c2)CCC1` (stereo not given), which “Percent Effect” value is on record?
Answer: The value was -14.19%.

Question: Which “Percent Effect” value does the source give for `O=c1[nH]c(N2CCCCC2)nc2c1CCN(Cc1cccnc1)C2` here?
Answer: Its value is 95.47%.

Question: How did the “Percent Effect” value turn out when `NC(=O)NC(CC(=O)N1CCc2sccc2C1)c1ccccc1F` (stereo not given) was run?
Answer: The value was 105.1%.

Question: How did the “Percent Effect” value turn out when `CC(C)NC(=O)CCNC(=O)Nc1cnn(-c2ccccc2Cl)c1` was run?
Answer: The value was -14.09%.

Question: How did the “Percent Effect” value turn out when `COC(=O)C(c1cc(F)ccc1F)N(C)C(=O)c1cnccn1` (stereo not given) was run?
Answer: Its value is 118.4%.

Question: How did the “Percent Effect” value turn out when `CCc1c(C(=O)NC2CCS(=O)(=O)C2)cnn1-c1ccc(F)cc1` (stereo not given) was run?
Answer: Its value is 9.191%.

Question: For `Cn1cccc1-c1cc(C(=O)NCCCc2csc(N)n2)[nH]n1`, which “Percent Effect” value is on record?
Answer: The value was -5.944%.

Question: For `COc1ccccc1C(=O)NCc1n[nH]c(C)n1`, which “Percent Effect” value is on record?
Answer: Its value is 3.11%.

Question: `O=C(NCC(O)CN1CCc2ccccc2C1)Nc1cccnc1` (stereo not given) was tested. Which “Percent Effect” value did it give?
Answer: The value was 1.395%.

Question: How did the “Percent Effect” value turn out when `Cc1noc([C@H]2C[C@@H]3CCN(c4nnc(C)s4)C[C@H]3O2)n1.O=C(O)C(F)(F)F` was run?
Answer: Its value is 107.3%.

Question: Which “Percent Effect” value does the source give for `Clc1ccc(-c2cnc(CNC3CCc4ncnn4C3)o2)cc1` (stereo not given) here?
Answer: Its value is -3.633%.

Question: How did the “Percent Effect” value turn out when `N#Cc1ccc(CNC(=O)NC2CCN(CC(F)F)CC2)cc1` was run?
Answer: The value was 3.671%.

Question: For `COc1ccc(/C=C/CN2CCN(c3ncccc3C(N)=O)CC2)cc1`, which “Percent Effect” value is on record?
Answer: Its value is -5.557%.
